Results taken from PubChem BioAssay AID2284186 (EPA ToxCast).
Activity calls are given as the source filed them. How the source made its calls: active means hit-call score of the fitted dose curve at least 0.9, where 1 is the maximum; inactive means score below 0.9.

Target: Glucocorticoid receptor (Homo sapiens) (UniProt P04150)
Test: ERF_FR_NR_hGR: Eurofins (ERF) Nuclear Receptor (NR) Radioligand Binding LeadHunter Assay for human Glucocorticoid Receptor (GR) Agonism, conducted at France lab site
Protocol: ERF_FR_NR_hGR is a biochemical, single-readout assay that uses extracted gene-proteins in a cell-free assay. Measurements were taken 6 hour after chemical dosing in a 96-well plate. See GR Human Glucocorticoid NHR Binding (Agonist Radioligand) Assay, Cerep.ERF_FR_NR_hGR is an assay component calculated from the ERF_FR_NR_hGR assay. It is designed to measure radioligand binding using a type of binding reporter as detected by scintillation counting with radiometry technology.Data from the assay component ERF_FR_NR_hGR was analyzed at the assay endpoint, ERF_FR_NR_hGR, in the positive analysis fitting direction relative to DMSO as the negative control and baseline of activity. Using a type of binding reporter, gain-of-signal activity can be used to understand changes in binding as they relate to gene NR3C1. To generalize the intended target to other relatable targets, this assay endpoint is annotated to the nuclear receptor intended target family, where the subfamily is steroidal.
Human cells are incubated for 24 hours at 4C with [3H]dexamethasone ([…]) ligand and Dexamethazone as control inhibitor. Test Sample Requirements: Minimum for 1) Screen: 60 ul of 10 mM stock -OR- 1 mg (pre-weighed) for 10 uM final testing. 2) Dose Response: 90 ul of 10 mM stock -OR- 1 mg (pre-weighed) for a top concentration at 10 uM.

Sequence of Glucocorticoid receptor (Homo sapiens) (P04150 whole entry, looked up): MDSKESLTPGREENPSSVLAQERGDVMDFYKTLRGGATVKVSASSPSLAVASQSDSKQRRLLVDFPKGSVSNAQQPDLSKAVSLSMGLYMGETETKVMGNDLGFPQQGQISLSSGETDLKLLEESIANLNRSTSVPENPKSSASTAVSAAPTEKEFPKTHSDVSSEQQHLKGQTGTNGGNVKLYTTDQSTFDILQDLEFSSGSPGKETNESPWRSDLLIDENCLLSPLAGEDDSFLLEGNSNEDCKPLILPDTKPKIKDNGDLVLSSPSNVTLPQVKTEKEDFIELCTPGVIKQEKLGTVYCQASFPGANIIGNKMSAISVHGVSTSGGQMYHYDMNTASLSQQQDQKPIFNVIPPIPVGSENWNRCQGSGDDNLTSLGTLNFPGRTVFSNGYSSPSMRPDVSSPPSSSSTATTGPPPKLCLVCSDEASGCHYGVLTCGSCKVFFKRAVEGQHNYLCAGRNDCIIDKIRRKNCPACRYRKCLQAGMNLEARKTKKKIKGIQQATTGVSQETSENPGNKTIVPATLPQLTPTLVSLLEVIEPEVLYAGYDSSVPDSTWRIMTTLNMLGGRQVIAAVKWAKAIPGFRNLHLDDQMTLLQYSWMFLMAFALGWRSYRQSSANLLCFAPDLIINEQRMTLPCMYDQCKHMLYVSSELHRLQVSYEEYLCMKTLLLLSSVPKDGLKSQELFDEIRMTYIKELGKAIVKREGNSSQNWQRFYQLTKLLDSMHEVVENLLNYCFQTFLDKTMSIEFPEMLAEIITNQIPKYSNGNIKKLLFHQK

Row | Structure (SMILES) | AC50
1 | O=C(/C=C/c1ccc(O)cc1)CC(=O)/C=C/c1ccc(O)cc1 | 969 nM (active)
